In PubChem BioAssay (Tox21) one finds Potency data, which are given here for ten molecules.

Records with an inconclusive call do not appear. The source made the active and inactive calls. Unless noted, calls come from the whole dose curve; as a rule, active = well fitted curve in the direction sought with a large enough effect in the repeat runs; inconclusive = weak or mixed curves; inactive = no such curve, though single readings can be large; an effect the other way counts as inactive or inconclusive.

A short description of assay [1]: qHTS assay to identify small molecule that activate the aryl hydrocarbon receptor (AhR) signaling pathway - cell viability counter screen (AID 743086). Note: series mostly up to about 70 µM; nearly all actives have a fitted effect of over 45% in size. In short, it runs like this: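 Cytotoxicity counter screen: CellTiter-Fluor signal (30 min, 37 C) in 4000 HepG2 cells/well carrying the DRE-luciferase reporter, following 24 h compound exposure at 37 C.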
For orientation: Quantitative high-throughput screening tests each substance at several concentrations.

In assay [2] the target is Peroxisome proliferator-activated receptor gamma (Homo sapiens) (UniProt P37231). Description: qHTS assay to identify small molecule agonists of the peroxisome proliferator-activated receptor gamma (PPARg) signaling pathway (AID 743094; active = well fitted activation curve with a large enough effect in the signal ratio in the repeat runs, not every such curve was filed as active; the % refers to the signal ratio; note: potency is the fitted concentration of half-maximal effect). In short, it runs like this: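 Compounds dissolved in DMSO were added to PPARg UAS-bla HEK293H cells for 17 h at 37C, and reporter expression was quantified by fluorescence intensity after 1 h with LiveBLAzer B/G FRET substrate.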
Peroxisome proliferator-activated receptor gamma (Homo sapiens), sequence (P37231 whole entry, looked up): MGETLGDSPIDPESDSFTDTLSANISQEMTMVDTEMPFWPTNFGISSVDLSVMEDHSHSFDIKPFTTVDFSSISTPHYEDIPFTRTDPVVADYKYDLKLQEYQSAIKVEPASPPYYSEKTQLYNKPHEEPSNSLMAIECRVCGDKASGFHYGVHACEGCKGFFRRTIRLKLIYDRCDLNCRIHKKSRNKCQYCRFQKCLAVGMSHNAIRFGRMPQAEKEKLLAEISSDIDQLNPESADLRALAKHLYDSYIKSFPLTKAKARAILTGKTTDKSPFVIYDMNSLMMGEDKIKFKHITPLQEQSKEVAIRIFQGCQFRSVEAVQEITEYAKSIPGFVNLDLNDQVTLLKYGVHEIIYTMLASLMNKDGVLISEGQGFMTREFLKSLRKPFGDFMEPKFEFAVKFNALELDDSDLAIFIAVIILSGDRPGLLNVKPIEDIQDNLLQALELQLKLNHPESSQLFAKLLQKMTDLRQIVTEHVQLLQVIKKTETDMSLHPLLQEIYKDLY

The nature of assay [3]: qHTS assay to identify small molecule antagonists of the peroxisome proliferator-activated receptor gamma (PPARg) signaling pathway - cell viability counter screen (AID 743194). Note: nearly all actives have a fitted effect of over 55% in size. In short, it runs like this:
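Viability was measured as CellTiter-Glo luminescence in GeneBLAzer PPARg UAS-bla HEK293H cells. These cells had been exposed 17 h at 37 C to compounds together with rosiglitazone at 50 nM final, with the beta-lactamase readout taken in the same wells.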

The nature of assay [4]: qHTS assay for small molecule agonists of the antioxidant response element (ARE) signaling pathway (AID 743202; active = well fitted activation curve with a large enough effect in the signal ratio in the repeat runs, not every such curve was filed as active; the % refers to the signal ratio; note: potency is the fitted concentration of half-maximal effect). In short, it runs like this:
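Quantitative high-throughput format in HepG2 cells bearing an integrated ARE-beta-lactamase reporter. Compound exposure lasted 16 h at 37 C, and fluorescence was read 2 h after adding LiveBLAzer B/G substrate at room temperature.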

Assay [5] in a line: qHTS assay for small molecule agonists of the antioxidant response element (ARE) signaling pathway - cell viability counter screen (AID 743203; calls by dose curve; note: nearly all actives have a fitted effect of over 55% in size). The method in brief: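 Following 16 hrs of compound treatment at 37C, HepG2 cells with an ARE-controlled beta-lactamase gene were lysed with CellTiter-Glo. Luminescence was read after 30 min at room temperature.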
Assay [6] is described as follows: qHTS assay to identify small molecule agonists of the peroxisome proliferator-activated receptor delta (PPARd) signaling pathway - cell viability counter screen (AID 743211). Note: nearly all actives have a fitted effect of over 55% in size. Note: potency is the fitted concentration of half-maximal effect. The method in brief: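 PPARd-bla HEK293H cells (UAS-beta-lactamase reporter) were treated with compounds for 17 h at 37 C. Viability was then read in the same wells by CellTiter-Glo luminescence after 30 min at room temperature.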

Assay [7] is described as follows: qHTS assay to identify small molecule antagonists of the peroxisome proliferator-activated receptor delta (PPARd) signaling pathway - cell viability counter screen (AID 743213). Note: nearly all actives have a fitted effect of over 50% in size. Note: potency is the fitted concentration of half-maximal effect. In short, it runs like this: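 Agonist-stimulated (L165041, 300 nM final) HEK293H PPARd UAS-bla cells are exposed to compounds for 17 h at 37 C, and ATP-based luminescence (CellTiter-Glo) from the same wells reports cytotoxicity.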

The target in assay [8] is Aryl hydrocarbon receptor (Homo sapiens) (UniProt P35869). Description: qHTS assay to identify small molecule that activate the aryl hydrocarbon receptor (AhR) signaling pathway (AID 743085).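 Note: HG2L7.5c1 human HepG2 liver cells with stably integrated DRE-driven firefly reporter; series mostly up to about 70 µM; nearly all actives have a fitted effect of over 15% in size.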 In short, it runs like this: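 HepG2 cells (HG2L7.5c1) stably carrying a firefly luciferase reporter driven by 20 dioxin responsive elements were exposed to compound for 24 h at 37C after a 5 h settling period; luminescence rise (ONE-Glo) indicated activation.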
Aryl hydrocarbon receptor (Homo sapiens), sequence (P35869 whole entry, looked up): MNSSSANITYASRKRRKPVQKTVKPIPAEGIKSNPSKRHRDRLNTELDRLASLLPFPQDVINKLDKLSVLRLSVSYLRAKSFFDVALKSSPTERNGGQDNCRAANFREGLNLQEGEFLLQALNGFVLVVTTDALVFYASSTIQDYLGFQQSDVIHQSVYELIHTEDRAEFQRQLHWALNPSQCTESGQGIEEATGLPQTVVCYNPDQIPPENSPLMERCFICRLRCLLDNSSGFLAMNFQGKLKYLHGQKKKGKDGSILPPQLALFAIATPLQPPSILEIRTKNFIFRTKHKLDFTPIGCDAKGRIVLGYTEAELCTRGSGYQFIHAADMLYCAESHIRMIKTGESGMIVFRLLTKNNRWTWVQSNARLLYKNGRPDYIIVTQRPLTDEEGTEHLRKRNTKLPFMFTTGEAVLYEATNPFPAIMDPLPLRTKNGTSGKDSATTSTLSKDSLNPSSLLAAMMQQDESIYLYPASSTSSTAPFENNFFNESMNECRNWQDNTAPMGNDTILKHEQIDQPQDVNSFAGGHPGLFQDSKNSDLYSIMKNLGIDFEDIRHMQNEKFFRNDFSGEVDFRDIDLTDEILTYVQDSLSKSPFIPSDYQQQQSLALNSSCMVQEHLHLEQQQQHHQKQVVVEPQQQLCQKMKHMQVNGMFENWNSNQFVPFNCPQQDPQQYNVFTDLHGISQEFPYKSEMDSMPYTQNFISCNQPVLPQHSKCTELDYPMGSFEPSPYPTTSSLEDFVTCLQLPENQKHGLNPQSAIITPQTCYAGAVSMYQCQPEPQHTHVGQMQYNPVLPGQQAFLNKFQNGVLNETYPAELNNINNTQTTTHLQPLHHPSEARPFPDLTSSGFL

A short description of assay [9]: qHTS assay for small molecule activators of the heat shock response signaling pathway - cell viability counter screen (AID 743209). Note: nearly all actives have a fitted effect of over 50% in size. In short, it runs like this: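 Readout: CellTiter-Glo luminescence, 30 min at room temperature. System: HSE-bla HeLa cells, 1500/well, plated overnight. Treatment: compounds in DMSO, 5 h at 37 C.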
Assay [10] has as its target Peroxisome proliferator-activated receptor delta (Homo sapiens) (UniProt Q03181). Description: qHTS assay to identify small molecule agonists of the peroxisome proliferator-activated receptor delta (PPARd) signaling pathway (AID 743212; calls by dose curve; note: potency is the fitted concentration of half-maximal effect). The method in brief: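 HEK293H PPARd-bla cells; 5 h preincubation 37 C/5% CO2; compound (DMSO) 37 C; LiveBLAzer B/G FRET substrate 2 h RT; fluorescence intensity.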

For assay [11] the target is unchanged. Description: qHTS assay to identify small molecule antagonists of the peroxisome proliferator-activated receptor delta (PPARd) signaling pathway (AID 743215; active = well fitted inhibition curve with a large enough effect in the signal ratio in the repeat runs, not every such curve was filed as active; the % refers to the signal ratio; note: series mostly up to about 62 µM). The method in brief: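 HEK293H UAS-bla, PPARd; agonist L165041 300 nM final with cpd in DMSO; 37 C 17 h; FRET substrate, RT 2 h; fluorescence intensity.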
In assay [12] the target is Bile acid receptor (Homo sapiens) (UniProt Q96RI1). Description: qHTS assay to identify small molecule antagonists of the farnesoid-X-receptor (FXR) signaling pathway (AID 743217; active = well fitted inhibition curve with a large enough effect in the signal ratio in the repeat runs, not every such curve was filed as active; the % refers to the signal ratio). The method in brief:
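GeneBLAzer FXR-UAS-bla HEK 293T, CDCA-stimulated (50 uM final). Compound treatment 16 h, 37 °C. Detection: beta-lactamase cleavage of B/G FRET substrate, fluorescence.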

Assay [13] is described as follows: qHTS assay to identify small molecule agonists of the farnesoid-X-receptor (FXR) signaling pathway - cell viability counter screen (AID 743218). Note: nearly all actives have a fitted effect of over 45% in size. In short, it runs like this: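 Parallel cytotoxicity test: compound-treated (16 h, 37 C) HEK 293T FXR-bla reporter cells were lysed with CellTiter-Glo and luminescence recorded.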
In assay [14] the target is Bile acid receptor (Homo sapiens) (UniProt Q96RI1). Description: qHTS assay to identify small molecule agonists of the farnesoid-X-receptor (FXR) signaling pathway (AID 743220; active = well fitted activation curve with a large enough effect in the signal ratio in the repeat runs, not every such curve was filed as active; the % refers to the signal ratio). In short, it runs like this: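 Beta-lactamase reporter under UAS control in GeneBLAzer FXR HEK 293T cells (5000/well) measured with LiveBLAzer FRET substrate after 2 h at room temperature. Compound exposure lasted 16 h at 37C.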
Bile acid receptor (Homo sapiens), sequence (Q96RI1 whole entry, looked up): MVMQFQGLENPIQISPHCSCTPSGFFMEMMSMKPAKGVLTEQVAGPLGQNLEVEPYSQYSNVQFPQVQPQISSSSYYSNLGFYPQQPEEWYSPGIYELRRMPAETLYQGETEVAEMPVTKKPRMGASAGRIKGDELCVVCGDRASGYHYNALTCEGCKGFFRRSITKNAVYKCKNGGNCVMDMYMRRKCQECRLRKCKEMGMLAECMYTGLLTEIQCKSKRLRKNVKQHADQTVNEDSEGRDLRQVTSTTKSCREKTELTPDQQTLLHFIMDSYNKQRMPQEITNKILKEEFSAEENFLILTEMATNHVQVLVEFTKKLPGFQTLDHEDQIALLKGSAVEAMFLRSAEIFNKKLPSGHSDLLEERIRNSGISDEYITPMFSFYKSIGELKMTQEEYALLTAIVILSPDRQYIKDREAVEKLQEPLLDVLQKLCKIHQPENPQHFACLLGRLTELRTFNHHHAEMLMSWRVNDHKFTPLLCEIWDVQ

Assay [15] can be described thus: qHTS assay to identify small molecule antagonists of the farnesoid-X-receptor (FXR) signaling pathway - cell viability counter screen (AID 743221; active = well fitted cell-killing curve with a large enough effect in the repeat runs, not every such curve was filed as active; note: nearly all actives have a fitted effect of over 50% in size). In short, it runs like this:
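FXR-UAS-bla HEK 293T cells were treated with test compounds plus chenodeoxycholic acid (50 uM final) for 16 h at 37 C. Cell viability in the same wells was then read as CellTiter-Glo luminescence after 30 min at room temperature.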

The target of assay [16] is Vitamin D3 receptor (Homo sapiens) (UniProt P11473). Description: qHTS assay to identify small molecule agonists of the vitamin D receptor (VDR) signaling pathway (AID 743222; calls by dose curve). The method in brief: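 In VDR-bla cells, compound-induced beta-lactamase expression is quantified by FRET substrate fluorescence. Treatment lasts 16 h at 37C; substrate develops 2 h at room temperature.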
Vitamin D3 receptor (Homo sapiens), sequence (P11473 whole entry, looked up): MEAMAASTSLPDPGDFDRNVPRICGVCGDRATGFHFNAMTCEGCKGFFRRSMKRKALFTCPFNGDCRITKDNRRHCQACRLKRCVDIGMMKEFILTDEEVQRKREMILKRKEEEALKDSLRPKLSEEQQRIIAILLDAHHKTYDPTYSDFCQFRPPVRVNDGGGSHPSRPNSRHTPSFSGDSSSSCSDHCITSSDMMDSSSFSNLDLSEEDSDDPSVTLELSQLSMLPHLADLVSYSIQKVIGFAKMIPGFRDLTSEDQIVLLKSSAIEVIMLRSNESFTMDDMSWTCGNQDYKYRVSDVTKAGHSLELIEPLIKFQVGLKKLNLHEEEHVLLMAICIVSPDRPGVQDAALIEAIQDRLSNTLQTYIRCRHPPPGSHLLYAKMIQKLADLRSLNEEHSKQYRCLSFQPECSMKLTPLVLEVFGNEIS

Assay [17] has the same target. Description: qHTS assay to identify small molecule antagonists of the vitamin D receptor (VDR) signaling pathway (AID 743223; active = well fitted inhibition curve with a large enough effect in the signal ratio in the repeat runs, not every such curve was filed as active; the % refers to the signal ratio). The method in brief:
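VDR-bla cells were plated, incubated 4 h at 37C, then given compound and 1alpha,25-dihydroxyvitamin D3 (3 nM final). After 16 h at 37C, LiveBLAzer B/G FRET substrate was added for 2 h at room temperature and fluorescence read.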

Assay [18] in a line: qHTS assay to identify small molecule agonists of the vitamin D receptor (VDR) signaling pathway - cell viability counter screen (AID 743224). Note: series mostly up to about 63 µM; nearly all actives have a fitted effect of over 50% in size. The method in brief:
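Plated VDR-bla cells (4 h, 37C) received compound, incubated 16 h, then LiveBLAzer substrate 2 h RT; CellTiter-Glo added afterwards, luminescence read at 30 min.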

Assay [19] deals with Peroxisome proliferator-activated receptor gamma (Homo sapiens) (UniProt P37231). Description: qHTS assay to identify small molecule antagonists of the peroxisome proliferator-activated receptor gamma (PPARg) signaling pathway (AID 743191; calls by dose curve; note: nearly all actives have a fitted effect of over 30% in size; note: potency is the fitted concentration of half-maximal effect). In short, it runs like this:
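Beta-lactamase reporter under UAS control in HEK293H PPARg-bla cells; compound treatment 17 h at 37C. Read-out: fluorescence intensity after 1 h room-temperature incubation with LiveBLAzer B/G FRET substrate.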

The nature of assay [20]: qHTS assay for small molecule activators of the heat shock response signaling pathway (AID 743210; active = well fitted activation curve with a large enough effect in the signal ratio in the repeat runs, with a control signal flat, not every such curve was filed as active; the % refers to the signal ratio;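 note: HeLa cells with beta-lactamase reporter driven by heat shock elements; series mostly up to about 63 µM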). In short, it runs like this: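 HeLa HSE-bla cells, overnight plating; cpd in DMSO 5 h, 37 C; LiveBLAzer B/G FRET substrate 2.5 h RT; fluorescence intensity read.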

Peroxisome proliferator-activated receptor delta (Homo sapiens), sequence (Q03181 whole entry, looked up): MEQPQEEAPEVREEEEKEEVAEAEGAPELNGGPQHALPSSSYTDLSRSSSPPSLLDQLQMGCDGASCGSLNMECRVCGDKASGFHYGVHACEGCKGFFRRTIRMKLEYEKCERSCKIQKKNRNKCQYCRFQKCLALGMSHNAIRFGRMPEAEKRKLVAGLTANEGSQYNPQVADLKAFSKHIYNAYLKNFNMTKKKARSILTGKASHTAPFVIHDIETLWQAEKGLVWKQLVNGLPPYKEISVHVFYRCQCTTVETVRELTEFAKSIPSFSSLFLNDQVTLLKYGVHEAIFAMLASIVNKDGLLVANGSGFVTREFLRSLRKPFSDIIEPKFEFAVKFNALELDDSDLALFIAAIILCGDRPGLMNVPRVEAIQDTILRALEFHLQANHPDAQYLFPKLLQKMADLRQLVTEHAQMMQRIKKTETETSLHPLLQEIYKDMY

With `O=C(OCC(O)CO)c1ccccc1Nc1ccnc2cc(Cl)ccc12` (stereo not drawn), the Potency result in assay [1], in assay [2], in assay [3] and in assay [5] was “inactive” each time. Besides, the results for the Potency in [4], in assay [6] and in assay [7] were 11.9 µM (active), 33.5 µM (active) and 26.6 µM (active), respectively.

With `Cc1cccc(N(C)C(=S)Oc2ccc3c(c2)CCC3)c1`, the Potency entry in assay [8], in assay [2], in assay [3], in assay [5], in assay [9] and in assay [6] was “inactive” throughout. In addition, the Potency result in [10], in [7], in assay [11], in assay [12], in [13] and in [14] was “inactive” throughout. In addition, the Potency entry in [15], in assay [16], in assay [17] and in assay [18] was “inactive” each time.

As to `Oc1cccc(O)c1O`, the Potency result in [1], in [2], in assay [19], in assay [3], in assay [4] and in assay [5] was “inactive” in each case. The Potency result in assay [9], in [6], in [11], in assay [13], in assay [15] and in assay [16] was “inactive” each time. For the same molecule, the Potency result in [17] and in assay [18] was “inactive” in each case.

Take `CCCCCC[C@@H](O)C/C=C\CCCCCCCC(=O)O`: the Potency entry in assay [1], in assay [2], in [11], in assay [12], in [17] and in assay [18] was “inactive” each time. The Potency in assay [10] was 43.6 µM (active); in assay [7], 49 µM (active).

Take `c1ccc(C[n+]2cccc3ccccc32)cc1`: the Potency entry in assay [1], in assay [2], in assay [19], in [5], in [9] and in [20] was “inactive” throughout. Also, the Potency entry in [6], in assay [7], in [11], in assay [12], in [13] and in assay [14] was “inactive” throughout. Besides, the Potency result in assay [15] and in assay [16] was “inactive” each time.

With `CCOc1ccccc1O[C@H](c1ccccc1)[C@H]1CNCCO1`, the Potency entry in assay [8], in [2], in [3], in assay [5], in assay [9] and in [20] was “inactive” each time. The Potency entry in assay [6], in assay [10], in assay [11], in assay [13], in assay [14] and in [15] was “inactive” throughout. In addition, in assay [18], the Potency result is “inactive”.

Take `O=[N+]([O-])c1ccc(O/N=C/c2cc(Br)c(O)c(Br)c2)c([N+](=O)[O-])c1`: the Potency entry in assay [1], in assay [2], in assay [9], in assay [12], in assay [13] and in [14] was “inactive” throughout. In addition, the Potency entry in [16], in [17] and in assay [18] was “inactive” in each case. The Potency in assay [19] was 19.4 µM (active); in [4] it was 8.59 µM (active).

With `CCC=CC#N`, the Potency result in assay [1], in assay [2], in assay [3], in assay [4], in assay [5] and in assay [20] was “inactive” throughout. The Potency entry in [6], in assay [10], in [7], in [15] and in assay [18] was “inactive” throughout.

For the molecule `NC1[C@H]2CN(c3nc4c(cc3F)c(=O)c(C(=O)O)cn4-c3ccc(F)cc3F)C[C@@H]12` (stereo partly drawn), the Potency entry in assay [8], in assay [3], in assay [5], in assay [9], in assay [20] and in [6] was “inactive” each time. Moreover, the Potency entry in assay [7], in [13] and in assay [15] was “inactive” in each case. The results for the Potency in [2], in [4] and in assay [10] were 23.9 µM (active), 8.41 µM (active) and 29.8 µM (active), respectively.

In the case of `CCOc1ccc(Cc2nccc3cc(OCC)c(OCC)cc23)cc1OCC`, the Potency result in assay [1], in [2], in [3], in assay [5], in assay [9] and in [20] was “inactive” in each case. For the same molecule, the Potency entry in assay [6], in [10], in assay [7], in assay [15], in assay [16] and in [18] was “inactive” in each case.
